This note sets out measurements from article PMC9838217, “Structure of SALL4 zinc finger domain reveals link between AT-rich DNA binding and Okihiro syndrome”.

Holding throughout (assay): HT-SELEX; high values mean tight binding
What all share (settings): protein: recombinant; vector His6-GST; dsDNA, one strand shown

One assay addresses T1, SALL4 ZFC4 WT (HT-SELEX) (Mus musculus, UniProt Q8BX22 870-940).
T1 sequence: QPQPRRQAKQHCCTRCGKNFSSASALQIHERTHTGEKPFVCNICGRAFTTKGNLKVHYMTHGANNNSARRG
The procedure, abridged: (§1)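 Recombinant mouse SALL4 zinc finger cluster 4 (residues 870–940, 1 µg), purified, was mixed with library DNA (1.5 µg in the first cycle, 200 ng thereafter) in 100 µl of buffer containing 10 mM Tris–HCl pH 7.5, 50 mM NaCl, poly(dI-dC) and DTT, and left for 10 min at room temperature. Complexes were captured on Ni2+ beads, washed, amplified by PCR and reselected for up to 6 cycles in triplicate, after which MiSeq sequencing and a 6-mer scan followed. Binding signal is the read fraction of each canonical k-mer, given as fold change relative to the starting random library.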

The target of assay [1] is T2, SALL4 ZFC4 R900W (HT-SELEX) (Mus musculus, UniProt Q8BX22 870-940, R900W).
T2 sequence: T1 sequence with R31W
The method, boiled down: as §1

Assay [2] addresses T3, SALL4 ZFC4 G921D (HT-SELEX) (Mus musculus, UniProt Q8BX22 870-940, G921D).
T3 sequence: T1 sequence with G52D
The procedure, abridged: as §1

Residue numbers refer to the chain shown, from its start.

Turning to ATGTGG, the results for the binding signal (in the assay with SALL4 ZFC4 WT (HT-SELEX); in assay [1]; in assay [2]) were 0.714 ± 0.021 fold-change vs cycle 0, 0.787 ± 0.0136 fold-change vs cycle 0 and 0.851 ± 0.0464 fold-change vs cycle 0, respectively.
For AAGTTG, the binding signal turned out to be 1.18 ± 0.062 fold-change vs cycle 0 with SALL4 ZFC4 WT (HT-SELEX), 1.32 ± 0.0296 fold-change vs cycle 0 in assay [1] and 1.29 ± 0.0737 fold-change vs cycle 0 in assay [2].
With ATACAT, the binding signal with SALL4 ZFC4 WT (HT-SELEX) amounted to 2.32 ± 0.0956 fold-change vs cycle 0; in assay [1], 2.02 ± 0.0564 fold-change vs cycle 0; in assay [2], 1.83 ± 0.109 fold-change vs cycle 0.
Regarding CAATAA, the binding signal with SALL4 ZFC4 WT (HT-SELEX) was determined as 2.18 ± 0.182 fold-change vs cycle 0; in assay [1] it was 1.91 ± 0.101 fold-change vs cycle 0; in assay [2] it was 1.73 ± 0.173 fold-change vs cycle 0.
As to ATTACG, the binding signal was 1.22 ± 0.102 fold-change vs cycle 0 with SALL4 ZFC4 WT (HT-SELEX), 1.27 ± 0.0629 fold-change vs cycle 0 in assay [1] and 1.23 ± 0.0609 fold-change vs cycle 0 in assay [2].
Turning to CAAGGC, the binding signal was found to be 0.301 ± 0.0203 fold-change vs cycle 0 with SALL4 ZFC4 WT (HT-SELEX), 0.371 ± 0.0118 fold-change vs cycle 0 in assay [1] and 0.492 ± 0.0622 fold-change vs cycle 0 in assay [2].
With TAAGTA, the binding signal amounted to 2.21 ± 0.113 fold-change vs cycle 0 with SALL4 ZFC4 WT (HT-SELEX), 2.23 ± 0.16 fold-change vs cycle 0 in assay [1] and 1.89 ± 0.229 fold-change vs cycle 0 in assay [2].
As to AGATAT, the binding signal in the assay with SALL4 ZFC4 WT (HT-SELEX) worked out at 2.61 ± 0.24 fold-change vs cycle 0; in assay [1], 2.08 ± 0.11 fold-change vs cycle 0; in assay [2] it was 1.86 ± 0.213 fold-change vs cycle 0.
GCAAAA: the binding signal with SALL4 ZFC4 WT (HT-SELEX) is 0.804 ± 0.0195 fold-change vs cycle 0; in assay [1] it was 0.786 ± 0.0174 fold-change vs cycle 0; in assay [2], 0.873 ± 0.0736 fold-change vs cycle 0.
ACTTCT: the binding signal with SALL4 ZFC4 WT (HT-SELEX) came to 1.44 ± 0.0317 fold-change vs cycle 0; in assay [1] it was 1.64 ± 0.0808 fold-change vs cycle 0; in assay [2], 1.45 ± 0.0874 fold-change vs cycle 0.
For CTGTAA, the binding signal in the assay with SALL4 ZFC4 WT (HT-SELEX) was determined as 1.29 ± 0.062 fold-change vs cycle 0; in assay [1], 1.42 ± 0.0769 fold-change vs cycle 0; in assay [2], 1.33 ± 0.121 fold-change vs cycle 0.
For the sequence GAATTC, the binding signal with SALL4 ZFC4 WT (HT-SELEX) came out at 1.29 ± 0.0387 fold-change vs cycle 0; in assay [1], 1.38 ± 0.0509 fold-change vs cycle 0; in assay [2], 1.33 ± 0.0652 fold-change vs cycle 0.
As to GGTTGA, the binding signal turned out to be 0.753 ± 0.0201 fold-change vs cycle 0 in the assay with SALL4 ZFC4 WT (HT-SELEX), 0.876 ± 0.0229 fold-change vs cycle 0 in assay [1] and 0.9303 ± 0.00634 fold-change vs cycle 0 in assay [2].
For the sequence ACACGA, the binding signal with SALL4 ZFC4 WT (HT-SELEX) came out at 0.663 ± 0.0255 fold-change vs cycle 0; in assay [1], 0.777 ± 0.0248 fold-change vs cycle 0; in assay [2], 0.869 ± 0.0214 fold-change vs cycle 0.
In the case of ACGCAA, the binding signal with SALL4 ZFC4 WT (HT-SELEX) amounted to 0.452 ± 0.0105 fold-change vs cycle 0; in assay [1] it was 0.521 ± 0.02 fold-change vs cycle 0; in assay [2] it was 0.635 ± 0.0427 fold-change vs cycle 0.
The like results for AAGAGC were, in that order, 0.752 ± 0.0601 fold-change vs cycle 0, 0.917 ± 0.0813 fold-change vs cycle 0 and 1.02 ± 0.0502 fold-change vs cycle 0.
Regarding AGAGTA, the binding signal was determined as 1.47 ± 0.0798 fold-change vs cycle 0 with SALL4 ZFC4 WT (HT-SELEX), 1.61 ± 0.0906 fold-change vs cycle 0 in assay [1] and 1.46 ± 0.121 fold-change vs cycle 0 in assay [2].
ATAAGA: the binding signal with SALL4 ZFC4 WT (HT-SELEX) was 2.45 ± 0.123 fold-change vs cycle 0; in assay [1] it was 2.3 ± 0.143 fold-change vs cycle 0; in assay [2], 1.92 ± 0.245 fold-change vs cycle 0.
For the sequence AATATT, the binding signal with SALL4 ZFC4 WT (HT-SELEX) turned out to be 5.49 ± 0.414 fold-change vs cycle 0; in assay [1], 2.54 ± 0.119 fold-change vs cycle 0; in assay [2], 2.19 ± 0.255 fold-change vs cycle 0.
Regarding CGTACG, the binding signal stood at 0.303 ± 0.0125 fold-change vs cycle 0 in the assay with SALL4 ZFC4 WT (HT-SELEX), 0.389 ± 0.029 fold-change vs cycle 0 in assay [1] and 0.481 ± 0.0656 fold-change vs cycle 0 in assay [2].
The like results for AGGCAA were, in that order, 0.538 ± 0.0205 fold-change vs cycle 0, 0.6566 ± 0.00197 fold-change vs cycle 0 and 0.754 ± 0.0411 fold-change vs cycle 0.
As to GGATAC, the binding signal with SALL4 ZFC4 WT (HT-SELEX) worked out at 0.871 ± 0.0477 fold-change vs cycle 0; in assay [1], 1.02 ± 0.0352 fold-change vs cycle 0; in assay [2], 1.03 ± 0.0426 fold-change vs cycle 0.
Consider CTTAAG, for which the binding signal in the assay with SALL4 ZFC4 WT (HT-SELEX) amounted to 1.38 ± 0.0318 fold-change vs cycle 0; in assay [1] it was 1.56 ± 0.0368 fold-change vs cycle 0; in assay [2], 1.46 ± 0.11 fold-change vs cycle 0.
In the case of CATAAC, the binding signal with SALL4 ZFC4 WT (HT-SELEX) was found to be 1.83 ± 0.124 fold-change vs cycle 0; in assay [1], 1.43 ± 0.0541 fold-change vs cycle 0; in assay [2], 1.37 ± 0.0667 fold-change vs cycle 0.
Consider ATGACG, for which the binding signal stood at 0.724 ± 0.0223 fold-change vs cycle 0 in the assay with SALL4 ZFC4 WT (HT-SELEX), 0.789 ± 0.0467 fold-change vs cycle 0 in assay [1] and 0.852 ± 0.0204 fold-change vs cycle 0 in assay [2].
For AGCGAA, in that order: 0.492 ± 0.0304 fold-change vs cycle 0, 0.566 ± 0.0332 fold-change vs cycle 0 and 0.686 ± 0.0519 fold-change vs cycle 0.
With GCTCCA, the results for the binding signal (with SALL4 ZFC4 WT (HT-SELEX); in assay [1]; in assay [2]) were 0.305 ± 0.0228 fold-change vs cycle 0, 0.37 ± 0.0101 fold-change vs cycle 0 and 0.505 ± 0.0396 fold-change vs cycle 0, respectively.
The like results for AAGATC were, in that order, 1.25 ± 0.0866 fold-change vs cycle 0, 1.42 ± 0.0452 fold-change vs cycle 0 and 1.44 ± 0.0439 fold-change vs cycle 0.
Take AATTGA: the binding signal amounted to 1.92 ± 0.0967 fold-change vs cycle 0 with SALL4 ZFC4 WT (HT-SELEX), 1.88 ± 0.0991 fold-change vs cycle 0 in assay [1] and 1.75 ± 0.142 fold-change vs cycle 0 in assay [2].
Regarding ACAATA, the binding signal with SALL4 ZFC4 WT (HT-SELEX) is 2.09 ± 0.146 fold-change vs cycle 0; in assay [1], 1.92 ± 0.0865 fold-change vs cycle 0; in assay [2], 1.71 ± 0.156 fold-change vs cycle 0.
